Most compounds without a hit are left out; they make up all but 1.3% or so of the library.
RXFP1 antagonist: blocks the human relaxin receptor RXFP1; Q9HBX9; HEK293-RXFP1, relaxin-stimulated cAMP HTRF, 30 min; hits give low values; activity change, negative = inhibition, % at 57.5 µM; 0.59% of 350,000 active;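 active means activity change of -60% or lower, but not beyond a set lower limit; inconclusive means change between -60% and -40%, or beyond the set limit; inactive means change above -40%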; further: on the % scale 0 is the no-effect control and ±100 the full control effect
gsp ag: agonists of gsp mutant (McCune-Albright syndrome). 0.13% of 340,000 active. Potency, µM (titrated, usually from 76.9 µM), without a hit: top-dose activation (cAMP increase), most hits filed as activators. gsp mutant cells, cAMP HTRF, 30 min; active means well fitted activation curve with a large enough effect; inconclusive means small, poorly fitted or top-dose-only effect, or another doubt; inactive means no such curve, though single readings can be large or run the other way; cell line not stated here;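 further: phosphodiesterase inhibitor Ro 20-1724 added with compounds to block cAMP breakdown; potency means the concentration at half of the fitted maximal effect; nearly all actives have a fitted effect of over 60% in size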
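Cells in DMEM/10% FBS with G418 were pretreated with compounds in DMSO plus […] (300 uM stock) for 30 min at 37C. cAMP was measured by HTRF (cAMP-d2 plus anti-cAMP antibody-K) after 30 min at room temperature.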
RXFP1 ag: RXFP1 (human) receptor agonism; Potency, µM (doses to about 57.5 µM), for the others: at the highest dose activation, usual class: activators; HEK293T-RXFP1 cAMP TR-FRET, 30 min; response scale: percent of porcine relaxin response, buffer zero; 0.3% of 370,000 active; Q9HBX9; active means well fitted activation curve with a large enough effect; inconclusive means small, poorly fitted or top-dose-only effect; further: potency means the concentration at half of the fitted maximal effect; on the % scale 0 is the no-effect control and ±100 the full control effect; nearly all actives have a fitted effect of over 60% in size
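Agonist response is measured as cAMP accumulation in an RXFP1-transfected HEK293T line under PDE4 inhibition. Values are scaled between buffer-only and 29 nM porcine relaxin, and EC50s come from standard Hill equation fits.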
gsp antagonist: antagonizes gsp, the McCune-Albright syndrome mutation; gsp-mutant cells, cAMP HTRF, 30 min; Potency, µM (doses to about 76.9 µM), for inactives: at the top dose activity change, negative = inhibition, most hits filed as inhibitors; 0.4% of 340,000 active; calls by dose curve; cell line not stated here;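 further: intracellular cAMP measured with PDE inhibitor Ro 20-1724 present during compound exposure; potency means the concentration at half of the fitted maximal effect; on the % scale 0 is the no-effect control and ±100 the full control effect; nearly all actives have a fitted effect of over 65% in size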
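HTRF cAMP measurement after 30 min RT detection following 30 min, 37C compound treatment alongside […] (added as 300 uM solution) in G418-selected cells seeded at 2000/well and grown 16–24 h.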
Akt phos inh: Akt phosphorylation inhibition; Neuro2A IGF-stimulated pAkt S473 HTRF, 20 min; hits give low values; activity change, % for hits at 50 µM; 0.32% of 360,000 active; AID 651550; in the data active means activity change below about -80%; inconclusive means mostly about -51% to -80%; further: on the % scale 0 is the no-effect control and ±100 the full control effect
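Neuro2A cells (4,500/well, DMEM with 0.5% FBS) were treated with compound at a single 50 µM final concentration, stimulated with 6 nM IGF for 20 min at 37 °C, and lysed. Phospho-Akt Ser473 was read by HTRF as 665/615 ratio ×10^4.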
TSHR antagonist: antagonists of human thyroid stimulating hormone receptor; TSHR-expressing cells, TSH-stimulated cAMP HTRF, 2 h; hits give low values; AID 504810; P16473; 0.2% of 330,000 active; activity change, negative = inhibition, % at 11.5 µM;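 active means activity change below a set negative limit, meaning inhibition stronger than a set level, cut at about -70% in these data; inconclusive means activity change between two set negative limits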; further: on the % scale 0 is the no-effect control and ±100 the full control effect
Target sequence (P16473 whole entry, looked up): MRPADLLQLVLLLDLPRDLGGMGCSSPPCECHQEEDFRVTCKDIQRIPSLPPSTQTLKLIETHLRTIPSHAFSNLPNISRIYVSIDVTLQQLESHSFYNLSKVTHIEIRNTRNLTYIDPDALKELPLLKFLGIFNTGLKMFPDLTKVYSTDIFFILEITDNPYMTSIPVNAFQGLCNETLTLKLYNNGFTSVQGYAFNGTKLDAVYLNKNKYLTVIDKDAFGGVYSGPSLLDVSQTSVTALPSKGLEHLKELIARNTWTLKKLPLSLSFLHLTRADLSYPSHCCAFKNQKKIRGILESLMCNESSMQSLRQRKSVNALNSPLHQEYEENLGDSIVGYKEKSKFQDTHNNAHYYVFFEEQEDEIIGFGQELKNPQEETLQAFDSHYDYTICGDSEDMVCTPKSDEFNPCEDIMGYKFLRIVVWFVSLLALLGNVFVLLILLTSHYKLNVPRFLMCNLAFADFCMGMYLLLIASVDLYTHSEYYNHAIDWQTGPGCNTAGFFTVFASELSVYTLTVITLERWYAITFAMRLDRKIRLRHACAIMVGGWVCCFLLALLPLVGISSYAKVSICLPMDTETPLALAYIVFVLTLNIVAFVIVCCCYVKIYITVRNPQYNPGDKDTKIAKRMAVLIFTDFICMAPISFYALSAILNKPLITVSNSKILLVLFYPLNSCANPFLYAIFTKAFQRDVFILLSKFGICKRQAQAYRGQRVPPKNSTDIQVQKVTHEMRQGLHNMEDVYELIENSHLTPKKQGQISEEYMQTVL
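Inhibition of cAMP made by TSHR-expressing cells under TSH stimulation (4nM final, EC80; 2 h, 37 deg C) is quantified with a one-step lysis HTRF kit, anti-cAMP cryptate versus cAMP-d2.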
The depositor's hits bear a star; [ ] = dose if it differs, or a comment.

What do the screens show for `CCOC(=O)N1CCN(C(=O)c2cc(COc3ccc(OC)cc3Cl)on2)CC1`?
RXFP1 antagonist: -4.1; gsp ag: -2.4%; RXFP1 ag: -0.5%; gsp antagonist: 35.5µM*; Akt phos inh: inactive; TSHR antagonist: -39.0

How did Cc1ccc(-c2noc(C3CCCN(C(=O)c4ccccc4Br)C3)n2)cc1 (stereo unspecified) do in these assays?
RXFP1 antagonist: 5.9; gsp ag: -13.8%; RXFP1 ag: -0.1%; gsp antagonist: 44.7µM*; Akt phos inh: inactive; TSHR antagonist: -18.3

What do the screens show for `O=C(CSc1nnc(CNC(=O)c2ccco2)o1)Nc1ccc(OC(F)(F)F)cc1`?
RXFP1 antagonist: -109.7*; gsp ag: -0.6%; RXFP1 ag: 1.6%; gsp antagonist: 0.8%; TSHR antagonist: 7.5

How did CC(=O)N1CCC(=NNC(=O)c2cc3ccccc3cc2O)CC1 do in these assays?
RXFP1 antagonist: -92.9*; gsp ag: 8.4%; RXFP1 ag: -0.3%; gsp antagonist: inconclusive; TSHR antagonist: -0.6

What do the screens show for `c1cnc(SCCOc2ccc3c(c2)CCC3)nc1`?
RXFP1 antagonist: -4.2; gsp ag: -44.9%; RXFP1 ag: 0.7%; gsp antagonist: inconclusive; Akt phos inh: -117.5%*; TSHR antagonist: -1.8

Results for Cn1c(=O)c2c(ncn2CC(=O)Nc2nc3ccc(F)cc3s2)n(C)c1=O ?
RXFP1 antagonist: 4.5; gsp ag: inconclusive; RXFP1 ag: 0.8%; gsp antagonist: -3.5%; Akt phos inh: -121.9%*; TSHR antagonist: -7.0

What do the screens show for `CS(=O)(=O)c1ccc(S(=O)CC(=O)OCc2ccccc2)c([N+](=O)[O-])c1` (stereo unspecified)?
RXFP1 antagonist: -108.4*; gsp ag: -8.4%[15.4 µM]; RXFP1 ag: 0.9%; gsp antagonist: inconclusive; Akt phos inh: inactive; TSHR antagonist: 12.4

Results for Cc1ccc(NC(=O)Cn2nc(C)c(S(=O)(=O)N(C)C)c2C)cc1 ?
RXFP1 antagonist: 6.5; gsp ag: 17.2%; RXFP1 ag: 0.7%; gsp antagonist: 3.0%; Akt phos inh: inactive; TSHR antagonist: 3.3

Results for Cc1ccc(OCC(=O)N2CCN(c3nnc(-c4ccc(C)cc4)c4ccccc34)CC2)cc1 ?
RXFP1 antagonist: -4.6; gsp ag: 1.2%; RXFP1 ag: -0.3%; gsp antagonist: 35.5µM*; Akt phos inh: inactive; TSHR antagonist: -25.8

Results for Cc1ccccc1C(=O)N1CCC(C(=O)Nc2nccs2)CC1 ?
RXFP1 antagonist: -1.5; gsp ag: inconclusive; RXFP1 ag: 1.5%; gsp antagonist: -3.2%; Akt phos inh: inactive; TSHR antagonist: 5.4

What do the screens show for `CCN(CC)C(=O)Cn1c(=O)n(-c2ccccc2)c(=O)c2sccc21`?
RXFP1 antagonist: 4.9; gsp ag: 0.3%; RXFP1 ag: 0.3%; gsp antagonist: -7.8%; Akt phos inh: inactive; TSHR antagonist: -80.9*

What do the screens show for `COc1ccccc1/C=C1\SC(=S)N(Nc2nc(C)cc(C)n2)C1=O`?
RXFP1 antagonist: 8.9; gsp ag: -19.5%; RXFP1 ag: 0.5%; gsp antagonist: 5.5%; Akt phos inh: inactive; TSHR antagonist: -11.0

What do the screens show for `O=C1/C(=C/c2ccc(O)c(O)c2)Oc2cc(O)ccc21`?
RXFP1 antagonist: 2.5; gsp ag: -100.5%; RXFP1 ag: -29.4%; gsp antagonist: -5.1%; Akt phos inh: inactive; TSHR antagonist: -11.2

Results for O=C(NCCC1=CCCCC1)C(c1ccccc1)c1ccccc1 ?
RXFP1 antagonist: -11.0; gsp ag: -20.8%; RXFP1 ag: 3.7%; gsp antagonist: -5.0%; Akt phos inh: -117.1%*; TSHR antagonist: -12.5

Results for Cc1ccc(S(=O)(=O)NCCC(=O)NC(C)CCc2ccccc2)cc1 (stereo unspecified) ?
RXFP1 antagonist: -62.0*; gsp ag: 0.8%[15.4 µM]; RXFP1 ag: 0.0%; gsp antagonist: -6.3%; Akt phos inh: inactive; TSHR antagonist: 8.8

What do the screens show for `CCOC(=O)c1c(C)nc2sc3c(=O)n(-c4ccc(C)cc4)cnc3c2c1-c1ccc(OC)cc1`?
RXFP1 antagonist: -1.8; gsp ag: inconclusive; RXFP1 ag: -0.3%; gsp antagonist: 14.2%; Akt phos inh: -109.7%*; TSHR antagonist: -0.3

How did Oc1ccc(Cl)cc1Nc1nc2ccccc2n2cnnc12 do in these assays?
RXFP1 ag: -0.5%

How did CCOC(=O)CSc1nnc2n(-c3ccccc3)c(=O)c3c4c(sc3n12)CC(C(C)(C)C)CC4 (stereo unspecified) do in these assays?
RXFP1 antagonist: -68.6*; RXFP1 ag: 4.4%

How did Cc1ccc(NC(=O)Cn2c(-c3nonc3N)nc3ccccc32)c(Br)c1 do in these assays?
RXFP1 antagonist: -3.1; RXFP1 ag: -5.5%

How did O=S(=O)(Nc1cccc(-c2ccc(N3CCCCCC3)nn2)c1)c1ccc(C(F)(F)F)cc1 do in these assays?
RXFP1 antagonist: -68.0*; gsp ag: 0.4%; RXFP1 ag: 0.6%; gsp antagonist: inconclusive; Akt phos inh: inactive; TSHR antagonist: -1.0

What do the screens show for `Cc1ccc(C)c(S(=O)(=O)C(C#N)c2nc3ccccc3nc2N2CCOCC2)c1` (stereo unspecified)?
RXFP1 antagonist: -7.6; gsp ag: 21.9%; RXFP1 ag: 3.3%; gsp antagonist: 25.1µM*; Akt phos inh: inactive; TSHR antagonist: -3.0

What do the screens show for `CCCC(=O)O[C@]1(C(=O)CC)CC[C@H]2[C@@H]3CCC4=CC(=O)CC[C@]4(C)[C@H]3[C@@H](O)C[C@@]21C`?
RXFP1 antagonist: 3.4

What do the screens show for `Cc1ccc(NC(=O)c2cc3c(=O)n(Cc4ccco4)ccc3nc2C)cc1C`?
RXFP1 antagonist: -12.9; RXFP1 ag: 1.3%

How did COc1ccc(OC)c(/C(O)=C/C(=O)C(=O)Nc2cc(C)cc(C)c2)c1 do in these assays?
RXFP1 antagonist: 3.8; gsp ag: -32.7%; RXFP1 ag: 0.2%; gsp antagonist: -17.4%; Akt phos inh: -106.2%*; TSHR antagonist: -1.7

How did CC(C(=O)OCC(=O)c1cccc([N+](=O)[O-])c1)N1C(=O)C2C3C=CC(C3)C2C1=O (stereo unspecified) do in these assays?
RXFP1 antagonist: 10.7; gsp ag: -8.6%[15.4 µM]; RXFP1 ag: 1.3%; gsp antagonist: 7.7%; Akt phos inh: inactive; TSHR antagonist: 3.7

What do the screens show for `CC(=O)c1cccc(NC(=O)COc2cc3oc(=O)c(CC(C)O)c(C)c3cc2Cl)c1` (stereo unspecified)?
RXFP1 antagonist: -9.9; gsp ag: 5.9%[15.4 µM]; RXFP1 ag: -0.3%; gsp antagonist: 31.6µM*; Akt phos inh: inactive; TSHR antagonist: -1.2

How did O=C(O)c1ccc(NC2=C/C(=N/S(=O)(=O)c3ccccc3)c3ccccc3C2=O)cc1 do in these assays?
RXFP1 antagonist: 7.6; gsp ag: inconclusive; RXFP1 ag: -3.8%; gsp antagonist: -20.8%; Akt phos inh: inactive; TSHR antagonist: -73.6*

Screening data (PubChem BioAssay)
